Holding throughout (conditions): mRNA level, 48 h; actives raise or lower the signal
Read-out in test [1]: BCL2L11 (gene 10018)
Kind of test: LTEA_HepaRG_BCL2L11: Life Technologies and Expression Analysis (LTEA) Assay for Bcl-2 (BCL2L11) gene using HepaRG (AID 2283473). Summed up: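 Cells were plated, cultured 48 h, switched to serum-free induction medium, then dosed in duplicate for 48 h at eight half-log concentrations up to 100 uM. Lysates underwent RNA isolation and TaqMan qRT-PCR; gain or loss versus DMSO was fitted.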

Read-out in test [2]: Apolipoprotein A-V (APOA5) gene, APOA5 (gene 116519)
Kind of test: LTEA_HepaRG_APOA5: Life Technologies and Expression Analysis (LTEA) Assay for Apolipoprotein A-V (APOA5) gene using HepaRG (AID 2283474). The gist of the method:
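Human liver HepaRG cells are treated 48 h with test chemicals (100 uM top, half-log dilutions, 0.5% DMSO). APOA5 mRNA induction or loss is measured by qRT-PCR relative to vehicle.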

Read-out in test [3]: Apoptosis regulator Bcl-2 (Homo sapiens) (UniProt P10415)
Description: LTEA_HepaRG_BCL2: Life Technologies and Expression Analysis (LTEA) Assay for Bcl-2 gene using HepaRG (AID 2283475). The gist of the method: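 Differentiated HepaRG cells in serum-free induction medium were exposed for 48 h to eight half-log concentrations up to 100 uM in 0.5% DMSO, in duplicate. BCL2 mRNA was quantified by TaqMan qRT-PCR normalised to ACTB, GAPDH and POLR2A, with bidirectional fitting versus DMSO.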

Read-out in test [4]: Bcl-2 (BID) gene, BID (gene 637)
Kind of test: LTEA_HepaRG_BID: Life Technologies and Expression Analysis (LTEA) Assay for Bcl-2 (BID) gene using HepaRG (AID 2283476). Summed up: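 Differentiated HepaRG cells in serum-free induction medium were exposed in duplicate for 48 h to eight half-log concentrations up to 100 uM in 0.5% DMSO. BID mRNA was quantified by qRT-PCR, normalized to ACTB, GAPDH and POLR2A.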

Read-out in test [5]: Caspase-3 (Homo sapiens) (UniProt P42574)
Description: LTEA_HepaRG_CASP3: Life Technologies and Expression Analysis (LTEA) Assay for cysteine-aspartic acid protease (CASP3) using HepaRG (AID 2283477). Summed up: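 In HepaRG liver cells dosed for 48 h at up to 100 uM (eight-point, duplicate), CASP3 expression changes are scored by qRT-PCR. Activity is fitted in both directions with 0.5% DMSO as baseline.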

Read-out in test [6]: Cytochrome P450 (CYP24A1), CYP24A1 (gene 1591)
Description: LTEA_HepaRG_CYP24A1: Life Technologies and Expression Analysis (LTEA) Assay for Cytochrome P450 (CYP24A1) using HepaRG (AID 2283478). Summed up:
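Human liver HepaRG cultures receive each chemical for 48 h across an eight-point half-log series topping at 100 uM in 0.5% DMSO. Induction or suppression of CYP24A1 mRNA is scored relative to vehicle after housekeeping-gene normalization.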

Read-out in test [7]: Cytochrome P450 (CYP1A2), CYP1A2 (gene 1544)
Kind of test: LTEA_HepaRG_CYP1A2: Life Technologies and Expression Analysis (LTEA) Assay for Cytochrome P450 (CYP1A2) using HepaRG (AID 2283479). Summed up: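 Assesses CYP1A2 mRNA in human HepaRG liver cells after 48 h chemical exposure at up to 100 uM. Values come from qRT-PCR with bidirectional curve fitting relative to DMSO.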

Read-out in test [8]: cysteine-aspartic acid protease (CASP8), CASP8 (gene 841)
Description: LTEA_HepaRG_CASP8: Life Technologies and Expression Analysis (LTEA) Assay for cysteine-aspartic acid protease (CASP8) using HepaRG (AID 2283480). Summed up: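 HepaRG, 48 h exposure, duplicate wells; 8 conc, half-log from 100 uM, 0.5% DMSO. Serum-free induction medium. CASP8 mRNA by TaqMan qRT-PCR, norm. ACTB/GAPDH/POLR2A; gain/loss fitted vs DMSO.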

Read-out in test [9]: Cytochrome P450 (CYP2B6), CYP2B6 (gene 1555)
Description: LTEA_HepaRG_CYP2B6: Life Technologies and Expression Analysis (LTEA) Assay for Cytochrome P450 (CYP2B6) using HepaRG (AID 2283481). Summed up: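 Using 48 h treatment of HepaRG cells in serum-free induction medium, concentrations spanned half-log steps from 100 uM in 0.5% DMSO vehicle. CYP2B6 mRNA induction or loss is scored by qRT-PCR against DMSO.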

Read-out in test [10]: Cytochrome P450 2C19 (Homo sapiens) (UniProt P33261)
Kind of test: LTEA_HepaRG_CYP2C19: Life Technologies and Expression Analysis (LTEA) Assay for CYP2C19 using HepaRG (AID 2283482). Summed up:
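Human HepaRG liver cells received test chemicals for 48 h (highest 100 uM, half-log dilutions in 0.5% DMSO). CYP2C19 mRNA induction or loss is read by multiplexed qRT-PCR and fitted in both directions versus vehicle.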

Read-out in test [11]: CYP2C8 (gene 1558)
Kind of test: LTEA_HepaRG_CYP2C8: Life Technologies and Expression Analysis (LTEA) Assay for CYP2C8 using HepaRG (AID 2283483). The gist of the method:
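CYP2C8 mRNA induction or loss, by qRT-PCR normalized to ACTB/GAPDH/POLR2A, is read in HepaRG cells after 48 h treatment. Concentrations run from 100 uM down in half-log dilutions, with 0.5% DMSO as vehicle and baseline.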

Read-out in test [12]: CYP2C9 (gene 1559)
Description: LTEA_HepaRG_CYP2C9: Life Technologies and Expression Analysis (LTEA) Assay for CYP2C9 using HepaRG (AID 2283484). Summed up:
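Cells plated 48 h, switched to serum-free induction medium, then treated in duplicate for 48 h at eight concentrations (max 100 uM, 0.5% DMSO). RNA then analysed by qRT-PCR for CYP2C9; curves fitted in both directions relative to DMSO.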

Read-out in test [13]: CYP2E1 (gene 1571)
Description: LTEA_HepaRG_CYP2E1: Life Technologies and Expression Analysis (LTEA) Assay for CYP2E1 using HepaRG (AID 2283485). The gist of the method:
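HepaRG cells in serum-free induction medium exposed 48 h to test chemicals, 8 half-log concentrations up to 100 uM in 0.5% DMSO, duplicate. CYP2E1 mRNA by qRT-PCR, normalized to ACTB, GAPDH, POLR2A; bidirectional fit versus DMSO.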

Read-out in test [14]: CYP4A11 (gene 1579)
Description: LTEA_HepaRG_CYP4A11: Life Technologies and Expression Analysis (LTEA) Assay for CYP4A11 using HepaRG (AID 2283486). The gist of the method:
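Readout is CYP4A11 mRNA induction or suppression (qRT-PCR, ACTB/GAPDH/POLR2A normalization) in human HepaRG cells after 48 h chemical treatment, concentrations to 100 uM in 0.5% DMSO, fitted bidirectionally against vehicle.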

Read-out in test [15]: Cytochrome P450 3A4 (Homo sapiens) (UniProt P08684)
Description: LTEA_HepaRG_CYP3A4: Life Technologies and Expression Analysis (LTEA) Assay for CYP3A4 using HepaRG (AID 2283487). Summed up: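 Differentiated HepaRG cells in serum-free induction medium exposed in duplicate for 48 h to 8 half-log concentrations up to 100 uM in 0.5% DMSO. CYP3A4 mRNA measured by qRT-PCR normalized to ACTB, GAPDH and POLR2A; bidirectional fit versus DMSO.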

Read-out in test [16]: DNA damage-inducible transcript 3 (DDIT3), DDIT3 (gene 1649)
Kind of test: LTEA_HepaRG_DDIT3: Life Technologies and Expression Analysis (LTEA) Assay for DNA damage-inducible transcript 3 (DDIT3) using HepaRG (AID 2283488). The gist of the method:
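Differentiated human HepaRG cells in serum-free induction medium were exposed in duplicate for 48 h to 8 concentrations (top 100 uM, half-log steps, 0.5% DMSO). DDIT3 mRNA measured by TaqMan qRT-PCR, normalized to ACTB/GAPDH/POLR2A; bidirectional fit versus DMSO.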

Read-out in test [17]: Pro-epidermal growth factor (Homo sapiens) (UniProt P01133)
Kind of test: LTEA_HepaRG_EGF: Life Technologies and Expression Analysis (LTEA) Assay for Epidermal growth factor (EGF) using HepaRG (AID 2283489). Summed up:
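EGF expression changes in human HepaRG cells are scored by bidirectional fitting relative to 0.5% DMSO controls. Chemicals are tested at eight half-log concentrations up to 100 uM for 48 h in serum-free induction medium.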

Read-out in test [18]: Early growth response protein 1 (EGR1) transcription factor, EGR1 (gene 1958)
Kind of test: LTEA_HepaRG_EGR1: Life Technologies and Expression Analysis (LTEA) Assay for Early growth response protein 1 (EGR1) transcription factor using HepaRG (AID 2283490). The gist of the method:
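Read-out is EGR1 mRNA level by qRT-PCR, normalized to three housekeeping genes and analysed for gain or loss of signal against 0.5% DMSO. Source cells: human HepaRG, treated 48 h at up to 100 uM in half-log dilutions.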

Read-out in test [19]: Ezrin (EZR), EZR (gene 7430)
Kind of test: LTEA_HepaRG_EZR: Life Technologies and Expression Analysis (LTEA) Assay for Ezrin (EZR) using HepaRG (AID 2283491). The gist of the method: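 Differentiated human HepaRG cells, 48 h after plating, were exposed in serum-free induction medium for 48 hours to eight half-log concentrations up to 100 uM in 0.5% DMSO. EZR mRNA was measured by TaqMan qRT-PCR, normalized to ACTB, GAPDH and POLR2A, and fitted bidirectionally against DMSO.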

Read-out in test [20]: Cytochrome P450 3A7 (Homo sapiens) (UniProt P24462)
Description: LTEA_HepaRG_CYP3A7: Life Technologies and Expression Analysis (LTEA) Assay for CYP3A7 using HepaRG (AID 2283492). The gist of the method: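 Cells were thawed, plated, cultured 48 h, then treated for a further 48 h with chemicals (eight-point half-log series from 100 uM, 0.5% DMSO). RNA was isolated and CYP3A7 expression quantified by qRT-PCR normalised to ACTB, GAPDH and POLR2A.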

Activity calls are given as the source filed them. Rule for the calls: active = hit-call score of the fitted dose curve at least 0.9, where 1 is the maximum; inactive = score below 0.9.

This is an account of results in PubChem BioAssay (EPA / NIEHS).

The AC50 is the concentration giving half of the maximal activity seen.

Chain of Cytochrome P450 3A4 (Homo sapiens) (P08684 whole entry, looked up): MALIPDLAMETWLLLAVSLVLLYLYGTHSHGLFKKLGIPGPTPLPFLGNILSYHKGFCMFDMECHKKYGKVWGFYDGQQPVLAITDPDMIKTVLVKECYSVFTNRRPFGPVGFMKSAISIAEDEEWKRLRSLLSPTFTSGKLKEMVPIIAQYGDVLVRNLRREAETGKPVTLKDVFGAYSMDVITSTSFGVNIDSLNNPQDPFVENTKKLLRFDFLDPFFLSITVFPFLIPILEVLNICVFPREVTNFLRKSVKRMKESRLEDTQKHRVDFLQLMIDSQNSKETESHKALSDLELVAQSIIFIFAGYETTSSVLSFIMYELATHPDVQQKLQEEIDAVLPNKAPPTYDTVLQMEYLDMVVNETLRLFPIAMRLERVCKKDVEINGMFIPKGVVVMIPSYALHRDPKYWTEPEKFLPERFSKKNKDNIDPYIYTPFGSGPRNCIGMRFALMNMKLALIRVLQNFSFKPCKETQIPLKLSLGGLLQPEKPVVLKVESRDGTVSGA
Chain of Cytochrome P450 2C19 (Homo sapiens) (P33261 whole entry, looked up): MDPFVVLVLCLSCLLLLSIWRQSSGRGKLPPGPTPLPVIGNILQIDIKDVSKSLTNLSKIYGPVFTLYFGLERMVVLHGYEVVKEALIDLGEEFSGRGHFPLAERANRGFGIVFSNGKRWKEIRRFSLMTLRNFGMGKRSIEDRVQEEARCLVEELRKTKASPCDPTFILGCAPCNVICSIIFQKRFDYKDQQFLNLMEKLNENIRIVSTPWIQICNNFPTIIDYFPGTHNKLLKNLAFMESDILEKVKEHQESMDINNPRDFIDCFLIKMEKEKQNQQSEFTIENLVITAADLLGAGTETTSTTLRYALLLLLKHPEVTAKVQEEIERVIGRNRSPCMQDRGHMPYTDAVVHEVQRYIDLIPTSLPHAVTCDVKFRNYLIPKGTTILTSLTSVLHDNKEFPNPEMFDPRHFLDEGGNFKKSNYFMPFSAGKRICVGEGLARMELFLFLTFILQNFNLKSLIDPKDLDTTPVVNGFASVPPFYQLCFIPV
Chain of Caspase-3 (Homo sapiens) (P42574 whole entry, looked up): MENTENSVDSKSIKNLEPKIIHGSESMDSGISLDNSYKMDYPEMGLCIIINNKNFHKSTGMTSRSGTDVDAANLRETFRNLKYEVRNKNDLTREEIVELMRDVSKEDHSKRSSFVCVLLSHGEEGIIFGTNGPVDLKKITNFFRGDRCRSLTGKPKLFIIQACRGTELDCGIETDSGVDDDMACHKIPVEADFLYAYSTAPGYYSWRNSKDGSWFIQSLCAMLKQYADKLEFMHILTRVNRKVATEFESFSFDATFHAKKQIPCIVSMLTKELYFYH
Chain of Cytochrome P450 3A7 (Homo sapiens) (P24462 whole entry, looked up): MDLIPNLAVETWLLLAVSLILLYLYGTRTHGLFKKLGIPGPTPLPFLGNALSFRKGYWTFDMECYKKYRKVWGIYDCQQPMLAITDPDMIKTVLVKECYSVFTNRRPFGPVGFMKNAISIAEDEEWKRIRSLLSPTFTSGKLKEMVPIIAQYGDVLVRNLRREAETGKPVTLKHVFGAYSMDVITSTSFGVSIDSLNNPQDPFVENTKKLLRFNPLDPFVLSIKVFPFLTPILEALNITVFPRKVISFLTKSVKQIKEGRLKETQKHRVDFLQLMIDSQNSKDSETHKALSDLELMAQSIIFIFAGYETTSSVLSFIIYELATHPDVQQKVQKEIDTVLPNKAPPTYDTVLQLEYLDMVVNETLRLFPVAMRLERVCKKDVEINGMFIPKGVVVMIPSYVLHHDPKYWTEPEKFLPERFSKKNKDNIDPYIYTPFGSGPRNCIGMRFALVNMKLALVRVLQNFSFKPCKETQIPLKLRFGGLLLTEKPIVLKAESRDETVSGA
Chain of Apoptosis regulator Bcl-2 (Homo sapiens) (P10415 whole entry, looked up): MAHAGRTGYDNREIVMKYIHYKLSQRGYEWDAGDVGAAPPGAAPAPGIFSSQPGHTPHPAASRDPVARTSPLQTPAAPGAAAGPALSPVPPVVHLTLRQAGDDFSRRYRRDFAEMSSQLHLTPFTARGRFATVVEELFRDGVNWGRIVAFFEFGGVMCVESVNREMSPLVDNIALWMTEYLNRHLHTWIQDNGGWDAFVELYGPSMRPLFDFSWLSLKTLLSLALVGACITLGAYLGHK

In the case of `CC(C)CCCCCCOC(=O)c1ccc(C(=O)OCCCCCCC(C)C)c(C(=O)OCCCCCCC(C)C)c1`, the outcome in [1], in test [2], in [3], in [4], in [5] and in [6] was inactive. Moreover, the call in test [8], in [9], in [10], in [11], in test [12] and in test [13] was inactive. The result in [14], in [15], in test [16], in test [17], in test [18] and in test [19] was inactive. Besides, the call in test [20] was inactive. Also, the AC50 in test [7] was 14.4 µM (active).

Regarding `O=C(O)CC(O)C(=O)O` (stereo not given), the compound was called inactive in test [1], in [2], in test [3], in test [4], in [5] and in [6]. For the same compound, the result in test [7], in test [8], in [9], in [10], in test [11] and in [12] was inactive. Moreover, the call in [13], in [14], in test [15], in test [16], in [17] and in [18] was inactive. For the same compound, the result in test [19] and in [20] was inactive.

Take `Cc1ccc(N)cc1O`: the compound was called inactive in [1], in test [2], in test [3], in test [4], in test [5] and in test [6]. Further, the compound was classed as inactive in test [8], in test [9], in test [10], in [11], in test [12] and in [14]. Further, the result in test [15], in [16], in [17], in test [18], in [19] and in [20] was inactive. For the same compound, the AC50 in test [7] is 26.8 µM (active); in [13] it was 30.8 µM (active).

Consider `CCCCC(CC)COC(=O)CCCCCCCCC(=O)OCC(CC)CCCC` (stereo not given), for which the call in [1], in [2], in [3], in test [4], in [5] and in [6] was inactive. Moreover, the compound was classed as inactive in [7], in test [8], in [9], in test [10], in test [11] and in [12]. The result in [13], in [14], in [15], in test [16], in test [17] and in [18] was inactive. Besides, the call in [19] and in test [20] was inactive.

On to `O=C(O)c1cccc(Oc2ccccc2)c1`, for which the compound was classed as inactive in test [1], in test [2], in test [3], in test [4], in [5] and in test [6]. For the same compound, the outcome in test [8], in [11], in test [12], in test [13], in [15] and in test [16] was inactive. In addition, the call in [17], in test [18], in test [19] and in test [20] was inactive. For the same compound, the concentration at half-maximal activity (AC50) was 30 µM (active) in [7], 34.7 µM (active) in test [9], 31.2 µM (active) in [10] and 38.9 µM (active) in [14].
